Screening results: PubChem BioAssay, National Center for Advancing Translational Sciences (NCATS)
This is a sample that favours compounds with a hit; in the whole collection about 6.5% have one here.
HCMV antiviral: qHTS Assay for inhibitors of the human cytomegalovirus (HCMV). activity change, negative = inhibition, % at 57.5 µM. HFF cells, HCMV-luciferase reporter, 72 h; stronger effect = lower value. actives 4.5% (n = 410,000); in the data active = activity change below about -60%; inconclusive = no clear call, values can overlap the other calls; inactive = above about -39%
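Two-dose cell screen: HFF monolayers treated with compounds and infected with luciferase-expressing HCMV at 1 PFU/cell, 72 h at 37C, then lysed for luciferase measurement.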
Lassa entry inh: qHTS for Inhibitors of binding or entry into cells for Lassa Virus. Lassa virus pseudotype entry inhibition, cell reporter. Potency, µM (titrated, usually from 37.9 µM), for the others: at the top dose activity change, negative = inhibition, most hits filed as inhibitors. actives 1.2% (n = 300,000). AID 540256, 2011; calls by dose curve; tested in HEK293 cells; also: potency is read from the fitted curve at half-maximal effect; nearly all actives have a fitted effect of over 50% in size
Marburg entry inh: qHTS for inhibitors of binding or entry into cells for Marburg Virus; Marburg virus pseudotyped entry inhibition, cell reporter; Potency, µM (highest dose often 37.8 µM), inactives show at the highest dose activity change, negative = inhibition, usual class: inhibitors; actives 1.8% (n = 300,000); AID 540276, 2011; calls by dose curve; tested in HEK293 cells; also: potency is read from the fitted curve at half-maximal effect
Vaccinia mCherry: qHTS for Stage-Specific Inhibitors of Vaccinia Orthopoxvirus: mCherry Reporter Primary qHTS | Vaccinia virus mCherry reporter infection, fluorescence | Potency, µM (titrated, usually from 36.5 µM), for the others: at the highest dose activity change, negative = inhibition, most hits filed as inhibitors | actives 0.63% (n = 310,000) | AID 720579, 2013; calls by dose curve; tested in A549 cells; also: potency is read from the fitted curve at half-maximal effect; nearly all actives have a fitted effect of over 35% in size
FMDV inh: High Throughput Screening for Foot and Mouth Disease Virus Antivirals. actives 1.2% (n = 410,000). FMDV antiviral cell-based qHTS. AID 1159524, 2015. Potency, µM (series often up to 57.9 µM), for the others: at the top dose activity change, negative = inhibition, actives largely listed as inhibitors; calls by dose curve; tested in HEK293T cells; also: read-out not given here; potency is read from the fitted curve at half-maximal effect; nearly all actives have a fitted effect of over 45% in size
Vaccinia Venus: qHTS for Stage-Specific Inhibitors of Vaccinia Orthopoxvirus: Venus Reporter Primary qHTS; Vaccinia virus Venus reporter expression, fluorescence; Potency, µM (titrated, usually from 36.5 µM), inactives show top-dose activity change, negative = inhibition, usual class: inhibitors; actives 0.46% (n = 330,000); AID 720580, 2013; calls by dose curve; tested in A549 cells; also: potency is read from the fitted curve at half-maximal effect; nearly all actives have a fitted effect of over 30% in size
* marks the source's active call; other numbers are inactive results; i = inactive; ? = inconclusive; . = no result given; ! = not active in a repeat; [ ] = another dose, or the depositor's remark. % is scaled to controls: 0 for no effect and ±100 for the full control effect.

SMILES | HCMV antiviral | Lassa entry inh | Marburg entry inh | Vaccinia mCherry | FMDV inh | Vaccinia Venus
COc1cccc2sc(=NC(=O)CS(=O)(=O)c3ccc(F)cc3)n(C)c12 | -18.6 | -0.7% | -4.0% | -16.7% | ? | -7.3%
Cc1c(Cl)cccc1Nc1nc(N)nc(CSCCO)n1 | 19.0 | 13.6% | 3.9% | 15.7% | -7.6% | 17.8%
O=C1CCCC2=C1[C@H]1O[C@](c3ccsc3)(Cc3c1ccc1ccccc31)O2 | . | . | -13.7%[14.2 µM] | . | . | .
N#Cc1nc(-c2ccc(COc3ccccc3)o2)oc1NCc1ccccc1 | ? | -22.5%[46.1 µM] | 10.0%[46.1 µM] | -19.1% | -20.7% | -16.7%
Cc1ccc(CNC(=O)CSc2ccc(-c3ccccn3)nn2)cc1 | 2.7 | ? | ? | 7.08µM* | 20.2% | ?
CC1(c2ccc3ccccc3c2)NC(=O)N(CC(=O)N2CCN(Cc3ccc(C#N)cc3)CC2)C1=O (configuration not stated) | . | ? | 0.562µM* | ? | ? | ?
CCCCN1CCC(COC(=O)c2cc(Cl)c(N)c3c2OCCO3)CC1 | -20.6 | . | 11.2µM* | i | -0.3% | -12.0%
Fc1cccc(Cc2c(-c3ccco3)nc3ccc(Br)cn23)c1 | 56.6 | . | . | 5.5% | 35.5µM* | 2.1%
COc1ccc(Br)cc1CNC(=O)c1ccc2c(c1)nc1n2CCCCC1 | -60.1* | ? | . | -20.0% | 5.2% | -8.8%
CC(C)CNC(=O)c1cn(C2CCN(Cc3nc4ccccc4s3)CC2)nn1 | . | . | . | i | -9.6% | 0.0%
Cc1ccc(Cn2c(=O)n(Cc3ccccc3)c(=O)c3c(C)c(C)sc32)cc1 | -4.1 | 14.6%[46.1 µM] | -3.7%[46.1 µM] | -8.5% | 2.4% | -1.6%
CCC(C)(C)n1nnnc1C(c1cc2ccc(OC)cc2[nH]c1=O)N1CCc2ccccc2C1 (configuration not stated) | -75.2* | -11.7% | -21.8% | . | -11.8% | .
Cc1noc(/C=C/c2ccco2)c1S(=O)(=O)N1CCC(C(=O)NCc2ccco2)CC1 | -73.1* | -22.7% | 3.0% | . | -0.5% | .
C/C=C/C(=O)Nc1cccc(C2=NOC3(C2)C[C@@H](C(N)=O)N(C(=O)c2cc([N+](=O)[O-])cc([N+](=O)[O-])c2C)C3)c1 (some centres not stated) | -74.2* | . | . | i | 2.6% | -9.6%
CS(=O)(=O)c1ncc(Cl)c(C(=O)Nc2ccc(OC(F)F)cc2)n1 | . | ? | ? | ? | 20µM* | ?
Cc1ccc(S(=O)(=O)N(C)c2ccccc2)cc1 | -24.4 | 4.4% | -17.0% | -23.7% | -8.8% | -6.2%
Cc1ncc2c(c1CNC(=O)c1ccc3c(c1)OCO3)CCN(C(=O)c1cc3ccccc3n1C)C2 | . | . | . | -6.7% | -1.0% | 3.6%
O=C(COC(=O)c1cc([N+](=O)[O-])ccc1N1CCOCC1)Nc1cccc(F)c1 | -3.6 | . | . | . | 39.8µM* | .
O=C1C(=O)c2ccccc2-c2ccccc21 | -101.1* | . | . | 2.82µM* | 5.62µM* | 4.47µM*
c1ccc2c(NCCc3c[nH]c4ccccc34)c3ccccc3nc2c1 | ? | . | . | ? | ? | 8.91µM*
COc1ccccc1Cn1c(=S)[nH]c2ccc(Br)cc2c1=O | -86.2* | -0.7%[46.1 µM] | 1.2%[46.1 µM] | i | -4.1% | -12.8%
COc1cccc(CNc2nc(NCc3ccccc3)nc3ccsc23)c1 | -102.1* | . | . | 0.3% | ? | -24.1%
Cc1nc2c(-c3ccc(F)cc3)cnn2c(N)c1-c1ccccc1 | -71.9* | . | . | . | 15.8µM* | .
O=C(Cn1c(=O)n(Cc2nc(-c3ccccc3)no2)c(=O)c2cc3c(cc21)OCO3)Nc1ccc(Cl)cc1 | 9.3 | 16.7%[46.1 µM] | . | -10.9% | 2.5% | -9.6%
CC(=O)Nc1ccc(-c2ccnc3c2CC(C(=O)NCc2ccccc2)O3)cc1 (configuration not stated) | -64.5* | . | . | -15.0% | -19.9% | ?
SMILES | HCMV antiviral | Lassa entry inh | Marburg entry inh | Vaccinia mCherry | FMDV inh | Vaccinia Venus
CN1CCc2c(sc(NC(=O)c3ccc([N+](=O)[O-])o3)c2C(N)=O)C1 | -103.8* | ? | ? | ? | -5.6% | 2.24µM*
CC(C)(C)c1cc(C(C)(C)C)c2oc(=O)c(-c3nc4ccc(C(=O)O)cc4[nH]3)cc2c1 | 16.5 | -0.8%[46.1 µM] | . | -8.4%[7.34 µM] | -21.3% | -9.4%[7.34 µM]
O=c1[nH]c(=S)[nH]cc1Oc1ccc(Cl)cc1Cl | -96.9* | . | . | i | -10.5% | -10.0%
O=C(NC1CC1)C1CCN(S(=O)(=O)c2ccc(Cl)c([N+](=O)[O-])c2)CC1 | -102.7* | . | . | . | ? | .
CC(=O)Nc1ccc(NC(=O)C(C)OC(=O)c2c(C)nn(-c3ccccc3)c2Cl)cc1 (configuration not stated) | 14.2 | 3.55µM* | -8.8% | 1.8% | -18.6% | -10.5%
CCOC(=O)c1c(C)oc2c1cc(NS(=O)(=O)c1ccc(C(=O)O)cc1)c1ccccc12 | 39.5 | -29.5% | -4.2%[46.1 µM] | -15.2% | 6.3% | 7.5%
C[C@@H]1CC[C@H]2C(=O)O[C@H](CN=[N+]=[N-])CN2[C@@H]1c1ccc(Br)cc1 | . | . | 1.0%[14.2 µM] | . | . | .
Cc1cccn2c(=O)c3cc(C#N)c(=O)n(-c4nnc(SCc5ccccc5F)s4)c3nc12 | -12.8 | 3.4%[46.1 µM] | -1.5%[46.1 µM] | -7.7% | -8.2% | 1.5%
Nc1nc(N)nc(-c2cccc([N+](=O)[O-])c2)n1 | 7.9 | . | . | -3.0% | 6.1% | 2.1%
CCn1cc2nc(SCC(=O)Nc3ccc(C)cc3)n(Cc3ccc(C)cc3)c(=O)c2n1 | -22.8 | ? | . | -14.8% | -10.1% | -7.6%
CCC(=O)N1CCc2cc(CNC(=O)Cc3ccc(F)cc3)ccc21 | -13.1 | 0.4%[46.1 µM] | . | -10.9% | 17.0% | -11.5%
Cc1cccc(NC(=O)CSc2nc3ccc(N4C(=O)c5ccccc5C4=O)cc3s2)c1C | 2.7 | -3.2% | -0.2% | . | 16.7% | .
CSc1sc(C(=O)NCC2CC2)cc1S(=O)(=O)C(C)C | -2.4 | ? | -1.3%[46.1 µM] | -18.0% | -16.1% | -9.0%
FC(F)Oc1ccc(NC(=S)NCc2ccccc2)cc1 | -35.7 | 13.2% | ? | -2.1% | 36.1% | ?
C=CCN1C(c2ccc(Br)cc2)=CS/C1=C(/C#N)c1nnc(N2CCOCC2)n1-c1ccccc1 | -79.5* | ? | ? | -11.4% | ? | -7.5%
O=C(CSc1nc2ccccc2n1Cc1c(F)cccc1Cl)N1CCN(c2ccc(F)cc2)CC1 | 19.6 | . | 14.9%[46.1 µM] | -16.1% | -9.3% | -3.3%
CCOC(=O)c1c(C)[nH]c(C(=O)COC(=O)CCSc2ccccc2)c1C | 37.8 | 12.8% | ? | -9.4% | 39.3% | -10.0%
CSc1nnc(CCNC(=O)c2ccccc2C(F)(F)F)n1-c1ccc(F)cc1 | . | . | . | -5.1% | -15.0% | 7.8%
CC(=O)c1c(C)[nH]c(C(=O)OCC(=O)Nc2cc(S(=O)(=O)N3CCCC3)ccc2Cl)c1C | ? | ? | ? | -6.5% | ? | -11.0%
O=C(CSc1ccc(-c2ccccn2)nn1)Nc1ccc(F)c(F)c1 | -90.1*! | ? | -22.6% | ? | -28.5% | ?
